# Test results as given in PubChem BioAssay (Tox21).
# Calls of active or inactive are those of the source. The call rests on the fitted dose curve.
# Molecular target: Estrogen receptor (Homo sapiens) (UniProt P03372)
# Assay: qHTS assay to identify small molecule agonists of the estrogen receptor alpha (ER-alpha) signaling pathway (AID 743075);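 further: HEK293 GripTite cells with ER-alpha and UAS-driven beta-lactamase reporter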
# Conditions: HEK293 ER-alpha-UAS-bla, beta-lactamase FRET ratio, 18 h; series mostly up to 70.1 µM; activation: at the top concentration
# On the % scale 0 is the no-effect control and ±100 the full control effect; potency means the concentration at half of the fitted maximal effect.
# Estrogen receptor (Homo sapiens), sequence (P03372 whole entry, looked up): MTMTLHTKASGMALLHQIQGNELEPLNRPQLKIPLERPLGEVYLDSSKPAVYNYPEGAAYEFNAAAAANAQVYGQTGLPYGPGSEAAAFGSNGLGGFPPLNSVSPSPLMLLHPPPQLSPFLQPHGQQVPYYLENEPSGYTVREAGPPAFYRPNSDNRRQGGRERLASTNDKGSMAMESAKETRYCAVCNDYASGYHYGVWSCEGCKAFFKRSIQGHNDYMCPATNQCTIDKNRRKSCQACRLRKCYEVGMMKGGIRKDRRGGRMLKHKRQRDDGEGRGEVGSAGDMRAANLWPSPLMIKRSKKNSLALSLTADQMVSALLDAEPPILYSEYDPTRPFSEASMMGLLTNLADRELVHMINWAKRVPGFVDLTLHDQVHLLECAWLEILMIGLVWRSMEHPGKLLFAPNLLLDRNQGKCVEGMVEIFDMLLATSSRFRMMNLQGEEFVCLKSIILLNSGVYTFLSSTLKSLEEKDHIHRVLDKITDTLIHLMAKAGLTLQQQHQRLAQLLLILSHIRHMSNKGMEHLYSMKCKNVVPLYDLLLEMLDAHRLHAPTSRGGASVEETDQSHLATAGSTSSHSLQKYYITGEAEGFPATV
SMILES,activation,Potency
Cc1cc(C(=O)NNCc2ccccc2)no1,0.591% [at 32.9 µM] (inactive),–
CO[C@H]1C=CO[C@@]2(C)Oc3c(C)c(O)c4c(O)c(c(/C=N/N5CCN(C6CCCC6)CC5)c(O)c4c3C2=O)NC(=O)/C(C)=C\C=C[C@H](C)[C@H](O)[C@@H](C)[C@@H](O)[C@@H](C)[C@H](OC(C)=O)[C@@H]1C,3.88% (inactive),–
CCC(CN)CC(C)CCNCC(O)CNCC(C)CC(CC)CN (stereo not given),0.153% (inactive),–
COc1cc(Br)c(C[N+]2(CCOCCC3CCC4CC3C4(C)C)CCOCC2)cc1OC (stereo not given),-1.98% (inactive),–
CCOC(=O)c1cc(-c2ccccc2)nc2ccc(C)cc12,9.83% (inactive),–
OCC(S)CS (stereo not given),7.04% (inactive),–
CCCCC(=O)O[C@H]1CC[C@H]2[C@@H]3CCc4cc(O)ccc4[C@H]3CC[C@]12C,–,0.6 nM [inconclusive] (active)
CNc1cc(OC)c(C(=O)N[C@H]2CCN(Cc3ccccc3)[C@H]2C)cc1Cl,1.02% (inactive),–
CC[N+](C)(C)Cc1ccccc1Br,-0.672% [at 32.9 µM] (inactive),–
Clc1ccc(COC(Cn2ccnc2)c2ccc(Cl)cc2Cl)c(Cl)c1 (stereo not given),8.3% [at 32.9 µM] (inactive),–
COc1ccc(C(=O)Nc2ccccc2CCC2CCCCN2C)cc1 (stereo not given),9.83% (inactive),–
Nc1ncnc2c1ncn2[C@@H]1O[C@H](COP(=O)(O)OP(=O)(O)OP(=O)(O)O)[C@@H](O)[C@H]1O,1.64% (inactive),–
CC(C)CN(C[C@@H](O)[C@H](Cc1ccccc1)NC(=O)O[C@@H]1CCOC1)S(=O)(=O)c1ccc(N)cc1,0.367% (inactive),–
C[N+]1(C)[C@@H]2CC(OC(=O)C(O)(c3cccs3)c3cccs3)C[C@H]1[C@@H]1O[C@@H]12 (stereo not given in full),-1.26% (inactive),–
CCCCC(=O)N(Cc1ccc(-c2ccccc2-c2nn[nH]n2)cc1)[C@@H](C(=O)O)C(C)C,0.378% (inactive),–
